Test results as given in PubChem BioAssay (NCATS).
Results filed as inconclusive are left out. Calls of active or inactive are those of the source. The call rests on the fitted dose curve; in most records, active means well fitted curve in the direction sought with a large enough effect; inconclusive means small, poorly fitted or top-dose-only effect, or another doubt; inactive means no such curve, though single readings can be large; an effect the other way counts as inactive or inconclusive.

Assays:
[1] = biological target: Rap guanine nucleotide exchange factor 3 (Homo sapiens) (UniProt O95398); experiment: Confirmatory qHTS for agonist of cAMP-regulated guanine nucleotide exchange factor 3 (EPAC1) (AID 1645881);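 further: EPAC1 catalysed release of BODIPY-GDP from Rap1B seen as fluorescence loss; 100% = effect of cAMP agonist control; nearly all actives have a fitted effect of over 75% in size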
[2] = biological target: Rap guanine nucleotide exchange factor 4 (Homo sapiens) (UniProt Q8WZA2); experiment: Confirmatory qHTS for agonist of cAMP-regulated guanine nucleotide exchange factor 4 (EPAC2) (AID 1645884);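 further: nucleotide exchange releases bodipy-GDP from Rap1 and this lowers its fluorescence; on the % scale 0 is the no-effect control and ±100 the full control effect; nearly all actives have a fitted effect of over 65% in size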
[3] = biological target: Rap guanine nucleotide exchange factor 4 (Homo sapiens) (UniProt Q8WZA2); experiment: Confirmatory qHTS for antagonist of cAMP-regulated guanine nucleotide exchange factor 4 (EPAC2) (AID 1645885); further: nearly all actives have a fitted effect of over 25% in size; further: potency means the concentration at half of the fitted maximal effect; on activity change, negative = inhibition: on the % scale 0 is the no-effect control and ±100 the full control effect
[4] = biological target: Rap guanine nucleotide exchange factor 3 (Homo sapiens) (UniProt O95398); experiment: Counterscreen qHTS for antagonist of cAMP-regulated guanine nucleotide exchange factor 3 (EPAC1) (AID 1645888);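 further: fluorescence loss as bound BODIPY-GDP is released from Rap1B; % of control where 0% means no effect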
In short: (§1)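 Rap1B-BODIPY-GDP 250 nM + GDP 50 uM; cpds 7-pt, final 9.74 nM–152 uM (activator mode) or from 7.32 nM upwards (inhibitor mode); RT; FI 480/540 nm at 5 and 30 min, then ± cAMP, reread.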

[5] = biological target: Rap guanine nucleotide exchange factor 3 (Homo sapiens) (UniProt O95398); experiment: Counterscreen qHTS for agonist of cAMP-regulated guanine nucleotide exchange factor 3 (EPAC1) (AID 1645889); further: nearly all actives have a fitted effect of over 40% in size; further: potency means the concentration at half of the fitted maximal effect; on activation: % of control where 0% means no effect
In short: as §1

Rap guanine nucleotide exchange factor 3 (Homo sapiens), sequence (O95398 whole entry, looked up): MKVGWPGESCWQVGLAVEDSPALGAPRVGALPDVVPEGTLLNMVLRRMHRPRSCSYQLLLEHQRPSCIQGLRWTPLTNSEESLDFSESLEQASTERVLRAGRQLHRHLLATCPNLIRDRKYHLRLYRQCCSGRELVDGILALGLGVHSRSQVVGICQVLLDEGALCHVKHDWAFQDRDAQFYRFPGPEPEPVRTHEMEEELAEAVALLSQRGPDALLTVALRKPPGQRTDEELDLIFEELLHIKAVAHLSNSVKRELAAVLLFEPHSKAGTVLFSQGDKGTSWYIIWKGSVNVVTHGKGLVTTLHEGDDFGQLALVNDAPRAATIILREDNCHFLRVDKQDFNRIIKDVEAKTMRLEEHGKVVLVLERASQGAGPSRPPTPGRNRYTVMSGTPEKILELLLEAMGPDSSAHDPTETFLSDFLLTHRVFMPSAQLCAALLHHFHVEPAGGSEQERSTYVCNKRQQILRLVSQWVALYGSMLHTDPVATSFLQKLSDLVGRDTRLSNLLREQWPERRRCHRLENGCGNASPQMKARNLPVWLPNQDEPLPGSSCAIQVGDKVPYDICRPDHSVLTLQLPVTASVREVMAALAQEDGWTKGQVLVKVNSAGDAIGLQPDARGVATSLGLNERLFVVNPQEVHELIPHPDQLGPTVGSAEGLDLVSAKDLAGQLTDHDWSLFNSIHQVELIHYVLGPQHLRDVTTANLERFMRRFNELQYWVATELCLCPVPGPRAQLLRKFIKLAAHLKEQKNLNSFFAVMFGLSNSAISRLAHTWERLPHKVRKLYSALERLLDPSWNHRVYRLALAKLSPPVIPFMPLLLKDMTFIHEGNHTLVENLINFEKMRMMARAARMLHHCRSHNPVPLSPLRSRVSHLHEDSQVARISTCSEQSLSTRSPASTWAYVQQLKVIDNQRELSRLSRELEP
Rap guanine nucleotide exchange factor 4 (Homo sapiens), sequence (Q8WZA2 whole entry, looked up): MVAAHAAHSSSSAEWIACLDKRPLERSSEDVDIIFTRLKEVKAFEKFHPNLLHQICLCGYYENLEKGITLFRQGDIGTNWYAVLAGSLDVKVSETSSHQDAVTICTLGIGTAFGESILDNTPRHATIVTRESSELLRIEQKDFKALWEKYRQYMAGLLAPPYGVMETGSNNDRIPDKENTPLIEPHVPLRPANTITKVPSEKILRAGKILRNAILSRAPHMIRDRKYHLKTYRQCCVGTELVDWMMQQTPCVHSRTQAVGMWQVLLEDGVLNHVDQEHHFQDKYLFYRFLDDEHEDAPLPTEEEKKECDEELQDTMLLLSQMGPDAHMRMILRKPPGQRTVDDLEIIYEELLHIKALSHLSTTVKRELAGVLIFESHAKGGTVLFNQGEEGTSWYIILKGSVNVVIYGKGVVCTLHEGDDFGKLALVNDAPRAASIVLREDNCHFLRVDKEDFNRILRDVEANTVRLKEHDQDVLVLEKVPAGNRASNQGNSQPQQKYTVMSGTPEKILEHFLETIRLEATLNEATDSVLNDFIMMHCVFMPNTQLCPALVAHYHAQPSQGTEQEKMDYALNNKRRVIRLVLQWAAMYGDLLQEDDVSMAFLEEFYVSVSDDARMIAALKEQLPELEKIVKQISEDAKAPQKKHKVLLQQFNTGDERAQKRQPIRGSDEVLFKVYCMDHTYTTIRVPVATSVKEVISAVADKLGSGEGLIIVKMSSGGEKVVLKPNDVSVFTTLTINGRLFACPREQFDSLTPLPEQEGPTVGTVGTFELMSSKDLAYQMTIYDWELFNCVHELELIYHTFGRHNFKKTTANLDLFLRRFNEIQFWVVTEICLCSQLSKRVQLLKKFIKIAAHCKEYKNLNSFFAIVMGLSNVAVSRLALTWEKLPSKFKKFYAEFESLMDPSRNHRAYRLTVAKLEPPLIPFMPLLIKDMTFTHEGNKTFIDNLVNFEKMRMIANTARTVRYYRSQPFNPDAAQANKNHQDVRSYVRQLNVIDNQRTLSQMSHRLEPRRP

Cc1c([N+](=O)[O-])cnc(Sc2ccccc2)c1[N+](=O)[O-]
inactive: Potency [1] | Potency [2] | Potency [3] | Potency [4] | Potency [5]

COCC(=O)Oc1c(Sc2ccccc2[N+](=O)[O-])c(C)nn1C(C)(C)C
inactive: Potency [1] | Potency [2] | Potency [3] | Potency [4] | Potency [5]

CC(C)C[C@H](NC(=O)C1(c2ccccc2)CCN(C(=O)OC(C)(C)C)CC1)C(=O)N1CCC[C@H]1C(=O)O
inactive: Potency [1] | Potency [2] | Potency [3] | Potency [4] | Potency [5]

CNC(=S)N1CCc2cc(OC)c(OC)cc2C1COc1ccc(F)cc1 (stereo not given)
inactive: Potency [1] | activation [2] 0% [at 17.1 µM, percent relative to cAMP agonist control] | Potency [3] | activity change, negative = inhibition [4] -1.54% [at 30.8 µM] | activation [5] 46.8% [at 30.8 µM]

CCN(c1ccc(NC(=O)CCc2nc3sc4c(c3c(=O)[nH]2)CCCC4)cc1)C(C)C
inactive: Potency [1] | activation [2] -1.91% [at 17.1 µM, percent relative to cAMP agonist control] | Potency [3] | activity change, negative = inhibition [4] -10.9% [at 30.8 µM] | activation [5] 2.05% [at 30.8 µM]

COc1ccc(-c2[nH]c(-c3ccc(F)cc3)nc2SCC(=O)Nc2ccc(OC)c(OC)c2)cc1
inactive: Potency [1] | Potency [2] | Potency [3] | Potency [4] | Potency [5]

Clc1ccc(CON/C=N/c2ncnc3sccc23)cc1
inactive: Potency [1] | activation [2] 8% [at 17.1 µM, percent relative to cAMP agonist control] | Potency [3] | activity change, negative = inhibition [4] -10% [at 30.8 µM] | activation [5] 11.3% [at 30.8 µM]

CCOc1ccc2nc(NC3=NC(c4ccc(OC)cc4)CC(=O)N3)nc(C)c2c1 (stereo not given)
inactive: Potency [1] | activation [2] 2.86% [at 17.1 µM, percent relative to cAMP agonist control] | Potency [3] | activity change, negative = inhibition [4] -8.36% [at 30.8 µM] | activation [5] 10.5% [at 30.8 µM]

Cc1ccc(CN(C(=O)COc2cccc([N+](=O)[O-])c2)c2ccccn2)cc1
inactive: Potency [1] | Potency [2] | outcome [3] inactive [at 12.7 µM] | Potency [4] | Potency [5]

CCCCC(CC)C(=O)Nc1ccc(Nc2ccccc2)cc1 (stereo not given)
inactive: Potency [1] | Potency [2] | Potency [3] | Potency [4] | Potency [5]

C/C(=N\NC(=O)c1cc2ccccc2cc1O)c1ccc(C)o1
inactive: Potency [1] | activation [2] -0.964% [at 17.1 µM, percent relative to cAMP agonist control] | Potency [3] | activity change, negative = inhibition [4] -5.69% [at 30.8 µM] | activation [5] 28.4% [at 30.8 µM]

CN(c1ccccc1)c1ccc(/C=C(\CCC(=O)O)c2nc3ccccc3s2)cc1[N+](=O)[O-]
inactive: Potency [1] | Potency [2] | Potency [3] | Potency [4] | Potency [5]

COc1ccc(/C=N\Nc2ccc([N+](=O)[O-])cc2)c(C(=O)O)c1OC
inactive: Potency [1] | Potency [2] | Potency [3] | Potency [4] | Potency [5]

Cn1c(N)c(C(=O)CSc2nnc(-c3c[nH]c4ccccc34)n2C2CC2)c(=O)[nH]c1=O
inactive: Potency [1] | activation [2] 1.91% [at 17.1 µM, percent relative to cAMP agonist control] | Potency [3] | activity change, negative = inhibition [4] 2.97% [at 30.8 µM] | activation [5] 17.7% [at 30.8 µM]

O=C(NCc1ccccc1)c1ccc2c(=O)[nH]c3c(C(=O)NCC4CCCO4)sc(=S)n3c2c1 (stereo not given)
inactive: Potency [1] | Potency [2] | Potency [3] | Potency [4] | Potency [5]

Cc1ccc(C(C)C)c(OCCCn2c(=O)oc3ccc(C)cc32)c1
inactive: Potency [1] | Potency [2] | Potency [3] | Potency [4] | Potency [5]

COc1cc(-c2cc(OC)c3c(C)oc(C)c3c(=O)c2)ccc1OC(=O)c1ccc(C)cc1
inactive: Potency [1] | Potency [2] | Potency [3] | Potency [4] | Potency [5]

Cc1cc(Cl)ccc1OC(C)C(=O)Nc1ccc(C(=O)Nc2ccccc2C(=O)O)cc1 (stereo not given)
inactive: Potency [1] | Potency [2] | Potency [3] | Potency [4] | Potency [5]

CCCCC[C@@H](C)N1C[C@@H](COCc2ccccc2)Oc2cc(N3CC[C@H](O)C3)ccc2S1(=O)=O
inactive: Potency [1] | activation [2] -2.04% [at 17.1 µM, percent relative to cAMP agonist control] | Potency [3] | activity change, negative = inhibition [4] -7.58% [at 30.8 µM] | activation [5] 2.97% [at 30.8 µM]

CC(C)C[C@H]1CNC(=O)C(=O)N1C[C@@H]1CCCN1C[C@H](Cc1ccc(O)cc1)N1C[C@H](Cc2ccccc2)N(CC2CCCCC2)C(=O)C1=O
active: Potency [3] 47.8 µM
inactive: Potency [1] | Potency [2] | Potency [4] | Potency [5]

CCC(=O)N(CCC(c1ccccc1)c1ccc2c(c1)OCO2)Cc1ccc(OC(C)C)cc1 (stereo not given)
inactive: Potency [1] | Potency [2] | Potency [3] | Potency [4] | Potency [5]

CC1CCCCN1S(=O)(=O)c1ccc(C(=O)Nc2nnc(-c3ccccc3Cl)o2)cc1 (stereo not given)
inactive: Potency [1] | activation [2] 0% [at 17.1 µM, percent relative to cAMP agonist control] | Potency [3] | activity change, negative = inhibition [4] -13.1% [at 30.8 µM] | activation [5] 16.2% [at 30.8 µM]

COc1cccc(OCc2cc(/C=N/Nc3ccc(C(=O)O)cc3)ccc2OC)c1
inactive: Potency [1] | activation [2] 6.81% [at 17.1 µM, percent relative to cAMP agonist control] | Potency [3] | activity change, negative = inhibition [4] -4.72% [at 30.8 µM] | activation [5] 21.5% [at 30.8 µM]

CCc1ccc(-n2c(CCC(=O)O)ccc2-c2cccs2)cc1
inactive: Potency [1] | Potency [2] | Potency [3] | Potency [4] | Potency [5]

CCOC(=O)C(C(C)C)C(N)Cc1ccc(F)cc1 (stereo not given)
inactive: Potency [1] | Potency [2] | Potency [3] | Potency [4] | Potency [5]

Cc1ccn2cc(-c3cccc(NC(=O)c4cccs4)c3)nc2c1
inactive: Potency [1] | Potency [2] | Potency [3] | Potency [4] | Potency [5]

O=C(O)c1cccc(N2C(=O)c3cc([N+](=O)[O-])cc4cc([N+](=O)[O-])cc(c34)C2=O)c1
active: Potency [3] 37.9 µM
inactive: Potency [1] | Potency [2] | Potency [4] | Potency [5]

COc1cc2c(c(OC)c1OC)-c1c(cc(OC)c(OC)c1OC)C[C@H](C)[C@H](C)C2
inactive: Potency [1] | activation [2] 7.13% [at 17.1 µM, percent relative to cAMP agonist control] | Potency [3] | activity change, negative = inhibition [4] -11.3% [at 30.8 µM] | activation [5] 23.6% [at 30.8 µM]

Cc1ccc(NC(=O)CN2C(=O)S/C(=C/c3ccc(O)c([N+](=O)[O-])c3)C2=O)cc1C
inactive: Potency [1] | Potency [2] | Potency [3] | Potency [4] | Potency [5]

COc1ccc2sc(-c3ccc(N(C)C)cc3)c(C#CC(C)(C)O)c2c1
inactive: Potency [1] | Potency [2] | Potency [3] | Potency [4] | Potency [5]

C/C(CC(=O)N1CCCC1)=N\NC(=O)c1cc2ccccc2cc1O
inactive: Potency [1] | Potency [2] | Potency [3] | Potency [4] | Potency [5]

CC1=NN(c2ccc(Br)cc2)C(=O)/C1=C/c1cccs1
inactive: Potency [1] | activation [2] 4.12% [at 17.1 µM, percent relative to cAMP agonist control] | Potency [3] | activity change, negative = inhibition [4] 29.1% [at 30.8 µM]
active: Potency [5] 14.1 µM

N#CC1=C(N)Oc2cc(N)ccc2C1c1ccc(Cl)cc1 (stereo not given)
active: Potency [3] 47.8 µM
inactive: Potency [1] | Potency [2] | Potency [4] | Potency [5]

CCOc1ccc(-n2c(C)nc3cc(C(=O)NCc4ccc(C)cc4)ccc32)cc1
inactive: Potency [1] | Potency [2] | Potency [3] | Potency [4] | Potency [5]

Cc1ccc(Cl)cc1NS(=O)(=O)c1ccccc1
inactive: Potency [1] | activation [2] 2.77% [at 17.1 µM, percent relative to cAMP agonist control] | Potency [3] | activity change, negative = inhibition [4] 0.85% [at 30.8 µM] | activation [5] 7.24% [at 30.8 µM]

O=C(O)C(Cc1c[nH]c2ccccc12)NS(=O)(=O)c1ccc(Cl)c(C(F)(F)F)c1 (stereo not given)
inactive: Potency [1] | activation [2] -2.68% [at 17.1 µM, percent relative to cAMP agonist control] | Potency [3] | activity change, negative = inhibition [4] -4.37% [at 30.8 µM] | activation [5] 21.8% [at 30.8 µM]

CCOC(=O)N(C)c1c(CC)nc2c(OCc3ccc(C(F)(F)F)cc3)cccn12
inactive: Potency [1] | Potency [2] | Potency [3] | Potency [4] | Potency [5]

COc1cccc(C(=O)Nc2nnc(S(=O)(=O)Nc3cccc(C)c3)s2)c1
inactive: Potency [1] | Potency [2] | Potency [3] | Potency [4] | Potency [5]

COc1ccc(-c2nc3ccccc3n2CCC(C)C)cc1OC
inactive: Potency [1] | Potency [2] | Potency [3] | Potency [4] | Potency [5]

CCCn1nc([N+](=O)[O-])c(C(C#N)c2nc3ccccc3o2)c(Cl)c1=O (stereo not given)
inactive: Potency [1] | Potency [2] | Potency [4] | Potency [5]
active: Potency [3] 37.9 µM

CC(C)(C)n1nc(Cc2cccc3ccccc23)c(C#N)c1N
inactive: Potency [1] | Potency [2] | Potency [3] | Potency [4] | Potency [5]

CCO[C@@H]1OC(C(=O)N2CCN(Cc3ccc4c(c3)OCO4)CC2)=C[C@H](C2CCCCC2)[C@H]1CCCO
inactive: Potency [1] | Potency [2] | Potency [3] | Potency [4] | Potency [5]

O=C(CCC(=O)N1CCSc2ccccc21)NCc1cccc(Br)c1
inactive: Potency [1] | activation [2] 9.98% [at 17.1 µM, percent relative to cAMP agonist control] | Potency [3] | activity change, negative = inhibition [4] 0.997% [at 30.8 µM] | activation [5] 10% [at 30.8 µM]
